{
  "source": "the supplement of paper PMC10681739",
  "data": [
    {"target": "T1, ETS1 (UniProt P14921)", "T1 sequence": "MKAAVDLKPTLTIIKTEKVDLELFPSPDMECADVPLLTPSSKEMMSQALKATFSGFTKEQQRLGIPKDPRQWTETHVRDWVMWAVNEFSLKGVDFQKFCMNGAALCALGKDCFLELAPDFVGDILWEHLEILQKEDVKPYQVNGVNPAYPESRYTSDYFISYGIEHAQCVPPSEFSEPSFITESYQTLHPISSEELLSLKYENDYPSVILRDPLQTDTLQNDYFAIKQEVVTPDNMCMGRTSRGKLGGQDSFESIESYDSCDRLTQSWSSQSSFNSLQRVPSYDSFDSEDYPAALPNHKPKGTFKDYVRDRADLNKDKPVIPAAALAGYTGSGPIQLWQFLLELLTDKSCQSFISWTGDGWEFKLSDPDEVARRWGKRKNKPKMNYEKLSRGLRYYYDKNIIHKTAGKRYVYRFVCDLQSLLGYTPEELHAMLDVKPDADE", "experiment": "TF binding intensity (PBM fluorescence), negative control probe (arbitrary fluorescence units); higher = stronger binding", "procedure": "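gcPBM negative-control 36-bp genomic probes lacking TF binding sites. Each was incubated with recombinant human ETS1 or RUNX1 alone and detected by antibody fluorescence. Values are medians over replicate spots (4 spots for the ETS1-RUNX1 arrays, 3 for the ETS1-ETS1 array). The probes sit in constant array flanks that are not printed.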", "values": [
      {"sequence": "GGCATCTACCTCCCAGGAGCAAGCGGGAGACAGCCC (protein concentration 10 nM)", "TF binding intensity": 134},
      {"sequence": "TCCAGAATTGCAAGGTCTGGGGAGCTGGGTGCCACA (protein concentration 10 nM)", "TF binding intensity": 107},
      {"sequence": "CTCAGTGCCTGCCTCAGATGTTTAAGTCTGAACATT (protein concentration 10 nM)", "TF binding intensity": 110},
      {"sequence": "GCTATTTTCTCTGCTTGAACATACCGTGTACACACA (protein concentration 10 nM)", "TF binding intensity": 178},
      {"sequence": "CACCTCCTAAACAAAGCCGCATAGGTGATGGTGATG (protein concentration 1 nM)", "TF binding intensity": 463},
      {"sequence": "GAAATGGAGCAGAAAACCTGGAACCCAGCTGGGAAG (protein concentration 10 nM)", "TF binding intensity": 117}
    ]}
  ]
}
